In the library only some 9.4% were active in any assay of this set; here they are far more common.
Pf growth 96h: Primary qHTS for delayed death inhibitors of the malarial parasite plastid, 96 hour incubation. P. falciparum luciferase reporter growth, 96 h. Potency, µM (titrated, usually from 28.7 µM), for the others: at the highest dose activity change, negative = inhibition, actives largely listed as inhibitors. 6.9% of 320,000 active; further: on the % scale 0 is the no-effect control and ±100 the full control effect
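Two-generation exposure (96 h) targets delayed-death phenotype. Reporter parasites carrying integrated firefly luciferase, in red cells at 2% hematocrit and 0.05% parasitemia final, kept at 37 C, 5% CO2; luminescence loss indicates inhibition.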
AMA1 RON2 block: qHTS for Inhibitors of AMA1-RON; Towards Development of Antimalarial Drug Lead: Primary Screen | 0.2% of 360,000 active | Plasmodium falciparum AMA1 (3D7) - RON2 peptide interaction | AID 720542, 2013 | Potency, µM (titrated, usually from 58.2 µM), for the others: at the top dose activity change, negative = inhibition, actives largely listed as inhibitors | AlphaScreen AMA1-biotinylated RON2 peptide binding;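 further: 0% = vehicle wells and -100% = peptide control; nearly all actives have a fitted effect of over 45% in size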
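AMA1 (3D7) with his tag at 25 nM final met compounds first, then biotinylated RON2 peptide at 25 nM; detection used donor plus acceptor beads, 10 µg/mL apiece, read by AlphaScreen after 30 min at room temperature.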
Pf growth 48h: Primary qHTS for delayed death inhibitors of the malarial parasite plastid, 48 hour incubation | P. falciparum luciferase growth in erythrocytes, 48 h | Potency, µM (titrated, usually from 28.7 µM), for inactives: at the highest dose activity change, negative = inhibition, actives largely listed as inhibitors | 5.9% of 310,000 active | AID 504832, 2011; further: on the % scale 0 is the no-effect control and ±100 the full control effect
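Growth was read as firefly luciferase luminescence after a 48 h, 37 C, 5% CO2 exposure of compounds to reporter-bearing P. falciparum cultures (0.1% parasitemia, 2% hematocrit final) in Albumax-supplemented RPMI 1640.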
SARS PLP yeast: qHTS of Yeast-based Assay for SARS-CoV PLP; Potency, µM (series often up to 32.9 µM), without a hit: at the highest dose activity, positive = growth rescue, hits mostly activators; 0.19% of 330,000 active; S. cerevisiae expressing SARS-CoV PLpro, growth rescue; calls by dose curve; further: 0% is about no effect; nearly all actives have a fitted effect of over 55% in size
* marks the source's active call; other numbers are inactive results; ? = inconclusive; nt = no result given; [ ] = dose if it differs, or a comment. Unless noted, the call rests on the fitted dose curve; in most records, active means well fitted curve in the direction sought with a large enough effect; inconclusive means small, poorly fitted or top-dose-only effect, or another doubt; inactive means no such curve, though single readings can be large; an effect the other way counts as inactive or inconclusive. Potency means the concentration at half of the fitted maximal effect.

SMILES	Pf growth 96h	AMA1 RON2 block	Pf growth 48h	SARS PLP yeast
COc1ccccc1N(CC(=O)NCCSc1ccccn1)S(=O)(=O)c1ccccc1	16%	4%	?	0%
CCC1(CC)Nc2ccccc2C(=O)N1c1ccc(OC)cc1	457%	8%	112%	-1%
COc1cccc(OCCNc2cc(N3CCOCC3)ccc2[N+](=O)[O-])c1	0.41µM*	-21%	15%	-20%
CCOc1cc(/C=C/C(=O)NCCc2ccc(S(N)(=O)=O)cc2)ccc1OCC(C)C	0.66µM*	0%	?	0%
CC1CCCCC1NC(=O)CN(C)S(=O)(=O)c1cccc2cccnc12 (stereo unspecified)	-3%	10%	-10%	-1%
CN(C)c1cccc(O)c1	?	16%	0%	-8%
COc1ccc(OC)c(NC(=O)C2(C)CCN2Cc2ccsc2)c1 (stereo unspecified)	nt	-27%	nt	nt
CCSc1nnc(-c2cccc(S(=O)(=O)N(C)C)c2)n1-c1cc(OC)ccc1OC	?	-7%	?	1%
C/C(=N\Nc1nc(N2CCOCC2)nc(N2CCOCC2)n1)c1cccs1	-22%	21%	16%	-1%
O=C(Nc1ccc(Oc2ccccc2)nc1)C1CCCCN1Cc1ccco1 (stereo unspecified)	83%	16%	-14%	-3%
Nc1nc(CN2CCN(c3ccccc3F)CC2)nc(Nc2ccccc2)n1	?	?	?	-10%
Cc1cccc(CNC(=O)Nc2nnc([C@@H]3C[C@H](O)[C@@H](CO)O3)s2)c1	nt	-4%	nt	nt
Cc1cc(F)ccc1S(=O)(=O)N(C(=O)c1ccncc1)c1ccc(OC(=O)c2ccncc2)cc1	?	0%	-18%	-2%
CCC(=O)Nc1ccc(C(=O)CSc2nnc(-c3ccccc3F)n2C2CC2)cc1	2.9µM*	0%	2.6µM*	-3%
CCN(CC)C(=O)c1sc2nc(-c3cccs3)cc(-c3ccc(Cl)cc3)c2c1N	7.4µM*	21%	?	2%
c1ccc2sc(SN3CCOCC3)nc2c1	-21%	-3%	3%	-15%
Cc1sc2ncnc(N3CCC(C(=O)Nc4ccc(C#N)c(Cl)c4)CC3)c2c1C	12µM*	-6%	?	-1%
Oc1c(N=NC(=S)Nc2ccccc2F)c2ccccc2n1Cc1ccccc1Cl	?	20%	5.2µM*	2%
Cc1cc(Cl)c(S(=O)(=O)N2CCN(c3ccc(F)cc3)CC2)cc1OCC(=O)NC1CCCCC1	6.6µM*	3%	nt	-7%
CC(C)c1ccc(NC2CCCN(C(=O)c3cccc4nccnc34)C2)cc1 (stereo unspecified)	4.7µM*	-18%	0%	-5%
Cc1cc(NC(=O)C2CCCN(S(=O)(=O)c3cnc[nH]3)C2)ccc1Br (stereo unspecified)	4.1µM*	-6%	nt	0%
O=C(CN1CCN(S(=O)(=O)c2ccccc2Cl)CC1)NCC1(N2CCOCC2)CCCCC1	?	-8%	12µM*	-2%
CCOC(=O)Cc1csc(NC(=O)CCCCCN2C(=O)c3cccc4cccc(c34)C2=O)n1	nt	-14%	nt	nt
N#C/C(=C\c1c(N(Cc2ccccc2)Cc2ccccc2)nc2ccccn2c1=O)C(N)=O	?	0%	4.7µM*	28%
CSc1ccccc1C(=O)N1CCOCC1	2%	-5%	9%	-10%
SMILES	Pf growth 96h	AMA1 RON2 block	Pf growth 48h	SARS PLP yeast
O=C(CNS(=O)(=O)c1ccccc1F)OCC(=O)c1c[nH]c2ccccc12	34%	1%	0%	0%
CCCN(CCC)CCNC(=O)c1cc2c(-c3ccc(Cl)cc3)nn(C)c2s1	11%	-10%	0.47µM*	-4%
COc1ccc(OC)c(C2C/C(=N/O)C(C)C(c3cc(OC)ccc3OC)N2)c1 (stereo unspecified)	nt	40%	nt	nt
CCOC(=O)N/N=C(\C)c1ccc(Br)cc1	12µM*	-2%	nt	-3%
CSc1ncccc1C(=O)NCC(=O)Nc1ccc(F)c(F)c1	32%	8%	5%	21%
Fc1ccc(CSc2nnc(Cc3sc(-c4ccccc4)nc3-c3ccccc3)o2)cc1	12µM*	1%	nt	-5%
Cc1ccc(C(C)C)c(OCC(=O)Nc2ccc(Cl)cn2)c1	21%	2%	?	-9%
O=C(Nc1c(-c2ccccc2)nc2ccccn12)c1ccccc1F	11%	-11%	nt	0%
O=C1c2oc3ccccc3c(=O)c2C(c2cccc(Br)c2)N1Cc1ccco1 (stereo unspecified)	0.37µM*	0%	4%	2%
CCOC(=O)C1CCN(c2nc3ccccc3nc2C(C#N)C(=O)OCCOC)CC1 (stereo unspecified)	?	21%	?	5%
O=C(c1ccco1)N1CCCC(N2CCN(c3cccc(C(F)(F)F)c3)CC2)C1 (stereo unspecified)	15%	0%	10µM*	-1%
COc1ccc(/C=N\NC(=O)c2ccccc2)cc1COc1ccccc1	12µM*	15%	?	3%
O=C1c2[nH]nc(-c3ccccc3O)c2C(c2ccccc2)N1Cc1ccco1 (stereo unspecified)	?	51%	12µM*	-11%
CCN(CC)c1ccc(/C=N/NC(=O)c2cc3ccccc3[nH]2)cc1	-53%	5%	-4%	-1%
O=C(O)c1ccc(NC(=O)c2cccc(N3C(=O)C4C5CCC(C5)C4C3=O)c2)cc1 (stereo unspecified)	?	11%	1%	-16%
Cc1ccc(-c2cc(C(=O)Nc3nccs3)c3ccccc3n2)o1	9.3µM*	83%	?	-54%
COc1cccc(C(C(=O)NC2CCCC2)N(Cc2ccco2)C(=O)c2ccco2)c1OC (stereo unspecified)	100%	-9%	?	5%
C=CCOc1c(Br)cc(CNc2ccc3[nH]c(=O)[nH]c3c2)cc1OCC	10µM*	-14%	2%	1%
O=C(c1ccco1)N1CCN(Cc2cc(=O)c(OCc3ccccc3Cl)co2)CC1	?	-8%	?	2%
Cc1c(Cl)cccc1NC(=S)N(CCCN1CCOCC1)Cc1cccs1	-6%	-2%	?	4%
CCOC(=O)C1(CCOc2ccccc2)CCN(Cc2nccn2CC)CC1	-28%	32%	?	-1%
CC(C)c1ccc(OCC(O)CNC(C)c2ccccc2)cc1 (stereo unspecified)	?	10%	4.7µM*	0%
CCn1c(CNC(=O)c2ccc(Cl)cc2)nnc1SCC(=O)NC1=NCCS1	8.3µM*	-1%	4%	-1%
O=C(c1ccccc1)N1CCCCC(S(=O)(=O)c2ccccc2)C1=O (stereo unspecified)	14%	3%	32%	9%
COc1ccccc1NC(=S)NNC(=S)Nc1ccc(OC(F)F)cc1	22%	-15%	11%	14%
C(=N\Nc1nc2ccccc2[nH]1)/c1ccccn1	342%	27%	-41%	15%
Cc1cc2nc(-c3cccc(Cl)c3)c(CC(C)(C)C)n2c(C)c1Br	nt	-1%	nt	nt

From PubChem
